Experiment [1] is described as follows: small molecules captured by biotinylated probe aFSTL3 – biochemical, small-molecule microarray, fluorescence 635/667, stem cell growth factor project, primary screen (AID 1064).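 Further: measures binding of the biotinylated anti-FSTL3 antibody to printed compounds.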 Particulars: higher = more signal.
Experiment [2] is described as follows: binders from COS7 lysate, DM2A8 probe, primary screen, torsin A project, cell lysate, small-molecule microarray, fluorescence 635/667 (AID 1065). The note with it: higher = more signal, COS7 lysate expressing mutant human TOR1A.
The nature of experiment [3]: small molecules captured by biotinylated probe aFGF2 – biochemical, small-molecule microarray, fluorescence 635/667, stem cell growth factor project, primary screen (AID 1067).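 Further: measures binding of biotinylated aFGF2 protein to printed compounds on slides; z-score merges feature fluorescence and signal-to-noise across triplicate slides.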 The note with it: higher = more signal.
The nature of experiment [4]: small molecules captured by biotinylated probe aFGF10 – biochemical, small-molecule microarray, fluorescence 635/667, stem cell growth factor project, primary screen (AID 1071).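 Further: score merges 667 nm spot intensity and signal to noise from triplicate slides.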 The note with it: higher = more signal.
Experiment [5] addresses Neurogenic locus notch homolog protein 2 (Homo sapiens) (UniProt Q04721). The experiment is described as follows: small molecules binding Notch2 protein – biochemical, small-molecule microarray, 635 nm fluorescence, stem cell growth factors, primary screen (AID 1073). The note with it: higher = more signal.
For experiment [6], the target named is Pro-neuregulin-1, membrane-bound isoform (Homo sapiens) (UniProt Q02297). The experiment is described as follows: small molecules binding neuregulin-1 protein – biochemical, small-molecule microarray, fluorescence 635/667, psychiatric disease protein project, primary screen (AID 1075).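 Further: score combines 667 nm spot fluorescence with signal to noise.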 The note with it: NRG1 binding, 635 nm fluorescence, higher = more signal.
Sequence of Pro-neuregulin-1, membrane-bound isoform (Homo sapiens) (Q02297 whole entry, looked up, canonical isoform): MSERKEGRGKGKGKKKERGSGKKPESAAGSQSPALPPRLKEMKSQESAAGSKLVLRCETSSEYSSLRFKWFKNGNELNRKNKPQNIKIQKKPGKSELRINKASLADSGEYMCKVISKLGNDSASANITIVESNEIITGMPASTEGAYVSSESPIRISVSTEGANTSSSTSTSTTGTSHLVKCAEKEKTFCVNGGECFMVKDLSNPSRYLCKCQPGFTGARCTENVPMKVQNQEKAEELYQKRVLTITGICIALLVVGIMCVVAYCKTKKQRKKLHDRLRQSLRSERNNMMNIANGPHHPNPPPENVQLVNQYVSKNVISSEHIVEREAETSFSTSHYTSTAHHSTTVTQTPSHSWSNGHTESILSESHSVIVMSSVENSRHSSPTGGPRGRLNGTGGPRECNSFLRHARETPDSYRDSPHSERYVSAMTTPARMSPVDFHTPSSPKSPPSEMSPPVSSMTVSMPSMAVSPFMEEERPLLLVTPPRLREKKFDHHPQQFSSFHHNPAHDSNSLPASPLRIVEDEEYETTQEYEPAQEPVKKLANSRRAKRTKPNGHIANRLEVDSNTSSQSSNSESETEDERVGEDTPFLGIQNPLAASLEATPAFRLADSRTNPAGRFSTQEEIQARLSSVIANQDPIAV

The test system of experiment [7] is Neuregulin-1 EGF-like domain. The experiment is described as follows: small molecules binding NRG1 EGF domain – biochemical, small-molecule microarray, 635 nm fluorescence, primary screen (AID 1081).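 Further: binding of the protein to compounds printed on small-molecule microarray slides.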 Particulars: higher = more signal.
Experiment [8] is described as follows: FRG1 expression reporter modulators in myotubes – cell-based, C2C12 myotubes, firefly/Renilla luciferase, luminescence, FRG1 inhibition for FSHD, primary screen (AID 1084). The note with it: FRG1 promoter luciferase, higher = more signal, called active from +8 up or from −8 down.
Experiment [9] is described as follows: small molecules captured by biotinylated probe aFST – biochemical, small-molecule microarray, fluorescence 635/667, stem cell growth factor project, primary screen (AID 1086).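 Further: score merges 667 nm fluorescence with signal-to-noise of each printed compound spot.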 Particulars: higher = more signal.
Experiment [10] in a line: binders of probe aHhip on microarray, primary screen, stem cell growth factor project, biochemical, small-molecule microarray, fluorescence 635/667 (AID 1087).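 Further: score merges spot fluorescence at 667nm with spot signal to noise ratio.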 Particulars: higher = more signal.
In experiment [11] the test system is PRMT1 (protein arginine N-methyltransferase 1). The experiment is described as follows: small molecules binding arginine methyltransferase PRMT1 – biochemical, small-molecule microarray, 635 nm fluorescence, primary screen (AID 1088).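 Further: binding of Prmt1 protein to compounds spotted on small-molecule microarray slides.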 The note with it: higher = more signal.
Experiment [12] is described as follows: growth effects on S. cerevisiae YJM789 – YJM789 clinical isolate, OD600, 24 h, basal, primary screen (AID 1089).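 Further: growth of clinical yeast isolate S. cerevisiae YJM 789 seeded 1000 cells per well; test concentration not given here.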 Particulars: higher = more signal, called active from +8 up or from −8 down.
Experiment [13] can be described thus: S. pombe growth modifiers, basal conditions – strain 972, OD600, 24 h, no modulator, primary screen (AID 1090).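 Further: basal condition with compound alone and no growth modifier present; test concentration not given here.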 The note with it: S. pombe 972 growth, higher = more signal, called active from +8 up or from −8 down.
The nature of experiment [14]: budding yeast growth modifiers under rapamycin – strain BY4716, OD600, 96 h, primary screen (AID 1091). Further: test concentration not given here. The note with it: S. cerevisiae BY4716 + rapamycin, higher = more signal, called active from +8 up or from −8 down.
Experiment [15] concerns the target Torsin-1A-interacting protein 2 (Homo sapiens) (UniProt Q8NFQ8). The experiment is described as follows: small molecules binding lysate-expressed LULL1 – cell lysate, human LULL1 lysate, 635/667 nm fluorescence, primary screen (AID 1092).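 Further: score merges per-feature 667 nm fluorescence with signal-to-noise.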 The note with it: small-molecule microarray, hLULL1 lysate binding, 635 nm fluorescence; higher = more signal.
Experiment [16] can be described thus: optical density change of DRC41 E. coli – strain DRC41, OD650, 24 h, E. coli filamentation project, primary screen (AID 1093).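 Further: MC1000 strain lacking acrAB efflux and sulA so SOS filamentation is blocked; test concentration not given here.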 Particulars: E. coli DRC41 growth, higher = more signal, called active from +8 up or from −8 down.
Experiment [17] is described as follows: probe aLefty2 binding to arrayed compounds – biochemical, biotinylated probe, 635/667 nm fluorescence, primary screen (AID 1094).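 Further: score merges spot fluorescence near 667 nm with spot signal-to-noise ratio.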 The note with it: small-molecule microarray, higher = more signal.
Experiment [18] has as its system Noggin (protein binding on small-molecule microarray). The experiment in a line: small molecules binding Noggin protein – biochemical, 635/667 nm fluorescence, primary screen (AID 1095).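 Further: score merges 667 nm feature fluorescence with signal to noise over triplicate slides.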 The note with it: 635 nm fluorescence, higher = more signal.
Experiment [19] has as its target Neurogenic locus notch homolog protein 3 (Homo sapiens) (UniProt Q9UM47). The experiment is described as follows: small molecules binding NOTCH3 protein – biochemical, 635/667 nm fluorescence, primary screen (AID 1096). Particulars: small-molecule microarray, 635 nm fluorescence, higher = more signal.
Experiment [20] in a line: probe aEGFR binding to arrayed compounds – biochemical, biotinylated probe, 635/667 nm fluorescence, primary screen (AID 1097).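 Further: probe is a biotinylated anti-EGFR antibody binding compounds printed on slides; score combines fluorescence near 667 nm and signal to noise of each spot.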 Particulars: small-molecule microarray, higher = more signal.

Active and inactive are the calls of the source.

Sequence of Neurogenic locus notch homolog protein 3 (Homo sapiens) (Q9UM47 whole entry, looked up): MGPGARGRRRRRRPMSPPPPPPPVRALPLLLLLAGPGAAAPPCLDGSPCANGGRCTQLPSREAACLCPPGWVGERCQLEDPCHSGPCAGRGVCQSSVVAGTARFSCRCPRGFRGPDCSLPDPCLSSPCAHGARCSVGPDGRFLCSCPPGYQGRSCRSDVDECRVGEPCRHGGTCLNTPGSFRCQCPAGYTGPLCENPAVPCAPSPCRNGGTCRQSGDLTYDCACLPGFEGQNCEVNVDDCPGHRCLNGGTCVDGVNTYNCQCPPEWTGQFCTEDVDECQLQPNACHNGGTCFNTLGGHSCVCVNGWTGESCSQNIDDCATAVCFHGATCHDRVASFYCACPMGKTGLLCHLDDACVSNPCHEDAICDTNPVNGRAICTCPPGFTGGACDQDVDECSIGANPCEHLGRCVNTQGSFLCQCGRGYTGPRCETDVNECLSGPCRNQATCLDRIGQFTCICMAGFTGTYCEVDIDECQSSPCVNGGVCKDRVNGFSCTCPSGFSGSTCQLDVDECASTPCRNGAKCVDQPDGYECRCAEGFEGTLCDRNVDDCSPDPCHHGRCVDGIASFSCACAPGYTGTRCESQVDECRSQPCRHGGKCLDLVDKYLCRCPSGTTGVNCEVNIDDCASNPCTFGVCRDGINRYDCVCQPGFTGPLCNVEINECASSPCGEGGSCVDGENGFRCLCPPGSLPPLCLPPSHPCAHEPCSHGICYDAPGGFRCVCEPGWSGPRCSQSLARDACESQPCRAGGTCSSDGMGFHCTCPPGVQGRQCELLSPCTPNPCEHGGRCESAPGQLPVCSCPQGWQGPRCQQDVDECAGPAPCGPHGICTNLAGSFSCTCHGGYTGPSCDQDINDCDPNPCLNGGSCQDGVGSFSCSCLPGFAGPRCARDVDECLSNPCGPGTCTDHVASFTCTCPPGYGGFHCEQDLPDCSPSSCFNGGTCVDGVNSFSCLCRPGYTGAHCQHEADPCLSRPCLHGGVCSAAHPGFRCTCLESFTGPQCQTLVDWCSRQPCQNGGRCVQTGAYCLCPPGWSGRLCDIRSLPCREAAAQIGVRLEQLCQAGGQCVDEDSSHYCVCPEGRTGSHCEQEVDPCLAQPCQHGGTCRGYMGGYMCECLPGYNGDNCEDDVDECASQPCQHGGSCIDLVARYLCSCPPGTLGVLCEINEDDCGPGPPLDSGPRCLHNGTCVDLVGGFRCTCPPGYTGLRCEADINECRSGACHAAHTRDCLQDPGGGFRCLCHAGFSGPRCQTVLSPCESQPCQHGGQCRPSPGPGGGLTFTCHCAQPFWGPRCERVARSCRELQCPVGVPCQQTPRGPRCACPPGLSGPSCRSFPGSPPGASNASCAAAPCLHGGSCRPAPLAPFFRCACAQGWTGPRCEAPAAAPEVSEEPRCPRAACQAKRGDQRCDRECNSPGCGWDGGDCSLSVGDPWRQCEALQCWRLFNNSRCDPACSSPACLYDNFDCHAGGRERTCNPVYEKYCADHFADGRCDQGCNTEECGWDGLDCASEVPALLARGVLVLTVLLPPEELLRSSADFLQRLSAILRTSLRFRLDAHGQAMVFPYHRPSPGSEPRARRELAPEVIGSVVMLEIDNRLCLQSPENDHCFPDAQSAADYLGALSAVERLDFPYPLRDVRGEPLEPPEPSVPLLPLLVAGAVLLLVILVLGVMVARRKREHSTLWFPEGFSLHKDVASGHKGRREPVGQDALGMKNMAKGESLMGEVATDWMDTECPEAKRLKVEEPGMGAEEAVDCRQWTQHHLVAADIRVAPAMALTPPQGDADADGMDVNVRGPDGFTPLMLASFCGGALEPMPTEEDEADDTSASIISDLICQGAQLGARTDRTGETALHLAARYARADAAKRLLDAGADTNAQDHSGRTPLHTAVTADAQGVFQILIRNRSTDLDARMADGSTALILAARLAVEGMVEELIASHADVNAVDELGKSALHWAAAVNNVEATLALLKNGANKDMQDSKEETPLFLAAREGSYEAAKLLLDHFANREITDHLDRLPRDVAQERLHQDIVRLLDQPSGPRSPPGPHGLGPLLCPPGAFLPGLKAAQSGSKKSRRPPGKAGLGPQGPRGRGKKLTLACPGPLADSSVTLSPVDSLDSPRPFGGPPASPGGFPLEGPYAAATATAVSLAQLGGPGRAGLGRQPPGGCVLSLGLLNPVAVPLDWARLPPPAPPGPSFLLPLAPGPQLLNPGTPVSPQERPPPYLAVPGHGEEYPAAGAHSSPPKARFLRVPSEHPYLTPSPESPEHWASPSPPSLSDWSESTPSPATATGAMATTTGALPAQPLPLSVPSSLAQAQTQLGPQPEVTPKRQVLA
Sequence of Torsin-1A-interacting protein 2 (Homo sapiens) (Q8NFQ8 whole entry, looked up): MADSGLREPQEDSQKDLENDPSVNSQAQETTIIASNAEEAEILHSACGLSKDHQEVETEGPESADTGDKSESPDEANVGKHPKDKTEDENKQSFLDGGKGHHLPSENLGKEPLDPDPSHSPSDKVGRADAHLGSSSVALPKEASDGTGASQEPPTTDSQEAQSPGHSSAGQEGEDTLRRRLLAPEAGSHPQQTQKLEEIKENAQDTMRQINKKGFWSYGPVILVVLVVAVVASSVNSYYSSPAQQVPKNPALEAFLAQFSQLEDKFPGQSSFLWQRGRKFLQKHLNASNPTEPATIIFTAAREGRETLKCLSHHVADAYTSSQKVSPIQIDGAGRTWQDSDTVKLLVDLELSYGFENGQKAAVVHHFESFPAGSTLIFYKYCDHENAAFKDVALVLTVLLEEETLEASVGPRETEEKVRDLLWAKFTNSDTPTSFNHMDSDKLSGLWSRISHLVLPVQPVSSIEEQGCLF

Turning to `COCCCNC(=O)[C@]1(CCS(=O)(=O)c2ccccc2)N=C(c2ccc(OCCCO)cc2)O[C@@H]1c1ccccc1CN=[N+]=[N-]`, the composite z-score in [1] is 0.688; in [2], 1.32; in experiment [3], 0.418; in [4], 0.948; in experiment [5], 1.63; in experiment [6], 1.79. Also, the composite z-score is 1.14 in [7]; 1.44 in [9]; -0.0518 in [10]; 1.55 in experiment [11]; 3.47 in [15]; 0.417 in experiment [17]. Besides, the composite z-score came out at 0.896 in experiment [18], 1.02 in experiment [19] and 0.455 in [20]. Further, the z-score in [8] was 0.174 (inactive); in experiment [12] it was 1.52 (inactive); in experiment [13], 0.971 (inactive); in experiment [14] it was 2.59 (inactive); in experiment [16] it was 0.773 (inactive).

On to `COC(=O)[C@@]1(Cc2ccc(OC)cc2)[C@H]2c3cc(C(=O)N(C)C)n(CCO)c3C[C@H]2CN1C(=O)c1ccccc1`, for which the composite z-score was 0.494 in [1]; 2.56 in experiment [2]; 0.152 in experiment [3]; -0.359 in [4]; 0.993 in experiment [5]; 2.13 in experiment [6]. Moreover, the composite z-score in experiment [7] was -0.139; in experiment [9] it was 0.871; in experiment [10], 0.0365; in experiment [11] it was -1.15; in experiment [15], 1.96; in experiment [17], 0.333. Further, the composite z-score was -1.13 in [18], -0.175 in [19] and -0.0521 in experiment [20]. Further, the z-score in [8] is 1.63 (inactive); in experiment [12], -0.809 (inactive); in experiment [13] it was 0.142 (inactive); in experiment [14], -0.14 (inactive); in experiment [16], -0.285 (inactive).

For `CC(=O)c1ccc(C(O)C2C=CC3C(=O)N(c4ccccc4)C(=O)C3N2Nc2ccc(C#N)cc2)cc1` (stereo not given), the composite z-score in [1] is 0.0415; in [2] it was 0.233; in experiment [3], -0.122; in experiment [4], -0.0474; in experiment [5], 0.833; in experiment [6], 1.5. Besides, the composite z-score in experiment [7] was 0.609; in [9], 0.766; in [10] it was -0.0645; in [11] it was 0.155; in experiment [15], 3.76; in [17], -0.103. For the same compound, the composite z-score in experiment [18] is -0.442; in experiment [19], 0.352; in experiment [20], 0.0753. The z-score was -0.0141 (inactive) in experiment [8]; -0.623 (inactive) in experiment [12]; 1.04 (inactive) in experiment [13]; 2.05 (inactive) in experiment [14]; -0.963 (inactive) in experiment [16].

On to `COCCOC(=O)N1C(=O)[C@@]2(c3cc(C#CC4=CCCCC4)ccc31)[C@H](c1ccc(O)cc1)N1[C@H](c3ccccc3)[C@H](c3ccccc3)OC(=O)[C@H]1[C@@H]2C(=O)N1CCN(c2ncccn2)CC1`, for which the composite z-score in experiment [1] was 0.875; in [2] it was -0.0653; in experiment [3], -0.141; in [4], -0.164; in experiment [5], -1.58; in experiment [6] it was 0.576. The composite z-score in [7] was -0.0176; in experiment [9], -0.841; in experiment [10], -0.277; in experiment [11], 0.234; in [15] it was -0.142; in experiment [17], -0.192. Besides, the composite z-score in experiment [18] was -1.1; in experiment [19], -0.756; in experiment [20] it was -0.348. Also, the z-score was 0.214 (inactive) in experiment [8]; 0.358 (inactive) in experiment [12]; 0.371 (inactive) in [13]; 0.58 (inactive) in [14]; -0.737 (inactive) in experiment [16].

As to `COCCOC(=O)N1C(=O)[C@@]2(c3cc(C#Cc4ccc(OC)cc4)ccc31)[C@H](c1ccc(O)cc1)N1[C@H](c3ccccc3)[C@H](c3ccccc3)OC(=O)[C@H]1[C@@H]2C(=O)N1CCCCCCC1`, the composite z-score in experiment [1] came out at 2.84; in experiment [2] it was 0.746; in experiment [3], 0.0177; in experiment [4] it was 0.178; in [5], 0.679; in [6] it was 0.326. In addition, the composite z-score came out at 0.341 in experiment [7]; 2.46 in [9]; 2.1 in [10]; 0.632 in experiment [11]; 1.46 in experiment [15]; 1.43 in [17]. The composite z-score turned out to be 0.332 in experiment [18], 0.0324 in experiment [19] and 0.642 in experiment [20]. Moreover, the z-score was 1.39 (inactive) in experiment [8]; -0.158 (inactive) in experiment [12]; -0.239 (inactive) in [13]; 1.47 (inactive) in experiment [14]; -0.0793 (inactive) in [16].
